Measured values published in PubChem BioAssay AID720647 (Broad Institute, 2013).
About 1,300 (0.34%) of roughly 380,000 compounds were called active. Only a selection was taken, and actives are over-represented in it overall. A number with no mark means an inactive call.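 How the source made its calls: active means drop in luminescence signal, shown as inhibition above about 50% in the replicate tests (limit read from the data, passing the limit was not always enough); inconclusive means probably only some replicates passing the limit; inactive means the rest.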

test system: Drosophila bursicon receptor LGR2 (rickets); assay: LGR2 cAMP reporter signal reduction – cell-based, HEK293, CRE-luciferase reporter, bursicon stimulation, primary screen (AID 720647); settings: bursicon-stimulated, 4 h, at 9.99 µM, hits give high values;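 further: agonist challenge used bursicon conditioned medium at about half maximal strength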

Row | SMILES | inhibition
1 | COc1ccccc1Cc1c(-c2ccc(F)cc2)nc2ccc(C)cn12 | -38.1%
2 | CSc1ncnc2c1ncn2CCCNCc1ccco1 | -1.41%
3 | COc1ccc(S(=O)(=O)N[C@H]2C=C[C@@H](CC(=O)O)O[C@@H]2CO)cc1 | 14.6%
4 | CCCC(=O)Nc1ccc2c(c1)C(=O)N(C)C[C@H](OC)[C@H](C)CN(C(=O)c1ccccn1)[C@H](C)CO2 | 14%
5 | CCCNC(=O)N1[C@H](C#N)[C@@H](c2ccccc2C2=CCCCC2)[C@@H]1CO | 8.2%
6 | C[C@H](CO)N1C[C@H](C)[C@H](CN(C)CC2CC2)OCCCC[C@H](C)Oc2ccc(NC(=O)c3ccncc3)cc2C1=O | -8.96%
7 | O=C(Nc1ccccc1)N1CCCCN2[C@H](CO)[C@@H](c3ccc(-c4ccccc4F)cc3)[C@H]2C1 | 17.4%
8 | O=[N+]([O-])c1ccc(NS(=O)(=O)c2ccccc2)c(Cl)c1 | -13%
9 | Cc1ccc(C(=O)O/N=C(\N)c2ccccn2)cc1Cl | 88.8% (active)
10 | COc1ccc(S(=O)(=O)N(C)C[C@@H]2Oc3c(NS(=O)(=O)c4ccccc4)cccc3C(=O)N([C@@H](C)CO)C[C@@H]2C)cc1 | -7.82%
11 | O=C(Cn1cc(/C=N/NC(=O)c2cccc(C(F)(F)F)c2)c2ccccc21)Nc1ccc(F)cc1 | 13.4%
12 | Cc1ccnc(N2C(=O)c3ccccc3C2Nc2ccc3c(c2)OCCO3)c1 (stereo not drawn) | 66.5% (active)
13 | C[C@@H]1CN([C@H](C)CO)C(=O)c2cc(-c3ccccc3)cnc2O[C@H]1CN(C)C(=O)NC1CCCC1 | 9.83%
14 | COc1cccc(C2SCC(=O)N2c2cccc(C)c2)c1OC (stereo not drawn) | 7.83%
15 | C/C(=N/OC(=O)c1cccc(C(F)(F)F)c1)c1cnccn1 | 16.7%
16 | C[C@H]1CN([C@@H](C)CO)C(=O)CCCn2nncc2CO[C@@H]1CN(C)S(=O)(=O)c1ccccc1C#N | -2.41%
17 | CO[C@@H]1CN(C)C(=O)c2ccc(NC(C)=O)cc2OC[C@@H](C)N(CC2CC2)C[C@H]1C | -1.72%
18 | O=C(C[C@H]1C[C@@H]2c3cc(NC(=O)CC4CC4)ccc3O[C@@H]2[C@H](CO)O1)NCc1cccnc1 | 2.45%
19 | O=C(NCc1ccco1)/C(=C\c1cccc([N+](=O)[O-])c1)NC(=O)c1ccco1 | 21.6%
20 | COCCNC(=O)C[C@H]1CC[C@H]2[C@H](COc3ccc(NC(=O)C4CCOCC4)cc3C(=O)N2C)O1 | -14%
21 | COCCCN(C(=O)Cn1ncc2c(=O)oc3ccc(C)cc3c21)C(C)c1ccncc1 (stereo not drawn) | 0.725%
22 | CCCC(=O)N1CC2(CN(C(=O)NC(C)C)C2)c2c([nH]c3cc(OC)ccc23)[C@@H]1CO | 0.057%
23 | CC(=O)Nc1cccc(C(=O)OCC(=O)c2ccc3c(c2)OCO3)c1 | 63.3% (active)
24 | N[C@@H](Cc1ccccc1)C(=O)N1CCOCC1 | -3.78%
25 | Cc1nc(=O)c(-c2ccccc2)c(C)n1-c1ccc(Br)cc1 | 4.28%
26 | C[C@@H]1CN([C@@H](C)CO)C(=O)c2cc(-c3ccc(F)cc3)cnc2O[C@H]1CN(C)C(=O)c1ccncc1 | 1.63%

Row | SMILES | inhibition
27 | O=C1CN(Cc2ccccc2)C[C@H]2[C@H](c3ccc(-c4ccccc4)cc3)[C@@H](CO)N12 | -6.09%
28 | O=C(C1CCCCC1)N1[C@H](CO)[C@@H](c2ccccc2)C12CN(Cc1cccc(Cl)c1)C2 | 1.64%
29 | O=c1oc2ccccc2cc1-c1cn(-c2ccccc2)c(=S)[nH]1 | 102% (active)
30 | O=C(NC1=CC(=O)c2ccccc2C1=O)c1ccccc1 | 61.4% (active)
31 | Cn1cnc(C(F)(F)F)c1-c1ccc([N+](=O)[O-])cc1 | -7.43%
32 | O=C(Nc1ccccc1Cl)/C(Cl)=C(\Cl)S(=O)c1ccccc1 (stereo not drawn) | 98.9% (active)
33 | COc1ccc2c3c(n(C)c2c1)[C@H](CO)N(Cc1ccccc1)CC31CN(C(=O)c2ccccc2F)C1 | 13.5%
34 | O=C(CCc1ccccc1F)N1CCN(c2ccccc2)CC1 | -17%
35 | COc1ccc2c3c(n(C)c2c1)[C@@H](CO)N(CC1CC1)CC31CN(C(=O)Nc2c(C)noc2C)C1 | -9.38%
36 | C[C@H](CO)N1C[C@H](C)[C@@H](CN(C)Cc2ccccc2)OCCCC[C@H](C)Oc2ccc(NC(=O)Cc3ccccc3)cc2C1=O | 3.25%
37 | CC(C)CC#Cc1cnc2c(c1)C(=O)N([C@H](C)CO)C[C@H](C)[C@@H](CN(C)Cc1ccccc1C(=O)O)O2 | 9.07%
38 | C=CCn1c(C)cc(C2=NNC(=NCC)SC2)c1C | 84.5% (active)
39 | CCCN1[C@@H]2c3ccc(C4=CCCC4)c(=O)n3C[C@@H]2[C@@H](CO)[C@@H]1C(=O)NCc1ccccn1 | -8.46%
40 | C[C@H](CO)N1C[C@H](C)[C@@H](CN(C)S(=O)(=O)c2ccc(F)cc2)OCCCC[C@H](C)Oc2ccc(NC(=O)CCCN(C)C)cc2C1=O | -10.7%
41 | O=C(CCCc1ccccc1)NCc1ccccc1 | -36.7%
42 | CCn1cc(/C=C(\NC(=O)c2ccc(C)cc2)C(=O)NCCN2CCOCC2)c2ccccc21 | -9.89%
43 | C=CCN1CCN(C(=O)CCCc2ccccc2)CC1 | 66.7% (active)
44 | Cc1ccc(S(=O)(=O)Nc2ccc3c(c2)C(=O)N([C@H](C)CO)C[C@H](C)[C@H](CN(C)S(=O)(=O)c2ccc(F)cc2)O3)cc1 | 2.4%
45 | C[C@H]1CN([C@@H](C)CO)S(=O)(=O)c2ccc(-c3cccc(C#N)c3)cc2O[C@H]1CN(C)CC1CC1 | -1.41%
46 | NCCCCCC(=O)N/N=C/c1ccc2nccnc2c1 | -0.608%
47 | CCN1[C@@H]2Cn3c(ccc(-c4cccc(OC)c4)c3=O)[C@H]1[C@@H](C(=O)N(C)C)[C@@H]2CO | -2.29%
48 | COc1ccc2c3c([nH]c2c1)[C@H](CO)N(Cc1cccc(F)c1)CC31CCN(CC2CC2)CC1 | 16%
49 | COc1ccc(-c2cn(CC[C@@H]3CC[C@@H](NC(=O)CCN4CCCCC4)[C@@H](CO)O3)nn2)cc1 | -11.8%
50 | Cc1ccc(C(=O)N/C(=C/c2ccc(-c3cccc([N+](=O)[O-])c3)o2)C(=O)NCCCN(C)C)cc1 | 77.8% (active)
51 | COC(=O)N(C)C[C@H]1OCc2ccccc2-c2ccccc2C(=O)N([C@@H](C)CO)C[C@H]1C | 2.52%
52 | CC(C)NC(=O)N(C)C[C@@H]1OCCCC[C@@H](C)Oc2ccc(NC(=O)CCCN(C)C)cc2C(=O)N([C@@H](C)CO)C[C@@H]1C | 0.91%

Row | SMILES | inhibition
53 | CCNC(=O)C[C@@H]1CC[C@H]2[C@@H](COC[C@@H](O)CN2C(=O)c2cc(Cl)cc(Cl)c2)O1 | 11.4%
54 | COc1ccc(-c2cn(CC[C@H]3CC[C@@H](N)[C@H](CO)O3)nn2)cc1 | -5.75%
55 | Cc1cnc(NC(=O)c2ccccn2)s1 | 59.5% (active)
56 | O=c1c2c(nc3cc(-c4cccc(Cl)c4)[nH]n13)CCCC2 | 53.6% (active)
57 | COc1ccc(-c2csc(Nc3ccccn3)n2)cc1 | 78.5% (active)
58 | CN1c2ccc(Br)cc2[C@@H]2[C@@H](CCN2C(=O)C2CCCC2)[C@H]1CO | 1.06%
59 | Cc1noc(C)c1S(=O)(=O)N(C)C[C@@H]1Oc2ccc(NC(=O)Cn3cnnn3)cc2CC(=O)N([C@@H](C)CO)C[C@H]1C | 0.447%
60 | COc1ccc(CC(=O)NCc2nnc(SCC(=O)Nc3ncc(C)s3)n2C)cc1 | 8.94%
61 | Cc1cccc(-n2ncc(Cl)c(Cl)c2=O)c1 | 103% (active)
62 | O=C(O)CC(CC(=O)N1CCOCC1)c1ccccc1 (stereo not drawn) | 7.83%
63 | COc1cncc(-c2cnc3sc(NCCc4ccccn4)nn23)c1 | 20.8%
64 | C[C@H]1CN([C@@H](C)CO)C(=O)c2ccccc2-c2ccccc2CO[C@H]1CN(C)S(=O)(=O)c1cccc(C#N)c1 | -1.55%
65 | CC=Cc1ccc2n(c1=O)C[C@H]1[C@H](CO)[C@@H](C(=O)NC3CCCC3)N(Cc3cccnc3)[C@@H]21 (mixture of isomers) | 5.27%
66 | COc1ccc2c3c([nH]c2c1)[C@H](CO)N(Cc1ccccc1Cl)CC31CN(C(=O)C2CC2)C1 | 6.3%
67 | COc1ccc2c3c([nH]c2c1)[C@@H](CO)N(C(=O)Nc1ccc(F)cc1)CC31CN(S(C)(=O)=O)C1 | -10.4%
68 | COc1ccc(S(=O)(=O)N(C)C[C@H]2OCCCC[C@H](C)Oc3ccc(NC(=O)Nc4ccc5c(c4)OCO5)cc3C(=O)N([C@@H](C)CO)C[C@@H]2C)cc1 | 21.6%
69 | CC(C)NC(=O)N(C)C[C@H]1OCCCC[C@H](C)Oc2ccc(NC(=O)CCC(F)(F)F)cc2C(=O)N([C@H](C)CO)C[C@H]1C | 1.7%
70 | Cc1noc(C)c1NC(=O)Nc1ccc2c(c1)CC(=O)N([C@H](C)CO)C[C@@H](C)[C@@H](CN(C)S(=O)(=O)c1ccc(Cl)cc1)O2 | 4.84%
71 | Cc1nc(-c2ccccc2)cn2c1nc1ccccc12 | 3%
72 | CCOC(=O)C1=C(c2ccccc2)NC(=O)NC1c1cc(OC)c(OC)cc1OC (stereo not drawn) | 8.83%
73 | CN(C)CCNC(=O)c1ccc(Cl)c2cc3ccccc3nc12 | 86.6% (active)
74 | CCOc1ccc(NCCC(=O)c2ccc3c(c2)OCO3)cc1 | -15.9%
75 | O=C(C[C@H]1C=C[C@@H](NC(=O)C2CCOCC2)[C@@H](CO)O1)NCC1CCCCC1 | 25%
76 | Cc1noc(C)c1NC(=O)N(C)C[C@H]1Oc2ccc(NS(=O)(=O)c3ccc(F)cc3)cc2C(=O)N([C@@H](C)CO)C[C@H]1C | -0.097%
77 | COc1cccc(C(NC(C)=O)c2nc(-c3ccccc3OC)cs2)c1 (stereo not drawn) | -5.66%
78 | CCOC(=O)C1=C(c2ccc(OC)cc2)C(=O)c2ccccc2C1=O | 99.6% (active)
